# Screens from PubChem BioAssay.
# IDE act – human IDE activators in live cells, primary screen, fluorescence polarization, HEK cells, FAbeta-B substrate; Insulin-degrading enzyme (Homo sapiens), P14735; FAbeta-B cleavage; 0% vehicle, 100% cell-free pure enzyme wells; activation, % at 5.96 µM; hit rate 0.073% among 340,000; AID 493087, 2011;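 active means activation above the mean of all tested compounds plus 3 SD, set per screening campaign, cut at about 17% in these data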
# TMEM16A act – TMEM16A chloride channel activators or potentiators, primary screen, cell-based, HTS | Anoctamin-1 (Mus musculus), Q8BHY3 | HEK293 TMEM16A/YFP-H148Q/I152L, iodide quench fluorescence; stronger effect = lower value | B-score at 10 µM | hit rate 0.3% among 340,000 | AID 623877, 2012;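 active means fluorescence-ratio B-score plate-corrected deviation score at least 3 library SD below zero, with starting fluorescence score within 5 deviations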;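 further: channel opened by trigger with iodide after compound preincubation; score built on the fluorescence ratio of max minus min over baseline; more negative score means more quench and so TMEM16A activation or potentiation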
# CHT allo act – CHT positive allosteric modulators, primary screen, cell-based, membrane potential dye, choline EC20 | High affinity choline transporter 1 (Homo sapiens), Q9GZV3 | CHT-expressing cells; stronger effect = higher value; LV-AA mutant CHT in HEK293 cells | B-score at 10 µM | hit rate 0.49% among 310,000 | AID 488977, 2010;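 active means initial fluorescence not abnormally high and integrated response B-score, plate-corrected, over 3 SD above library mean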
# CHT inh – inhibitors of human choline transporter CHT; CHT-expressing cells, membrane potential dye, choline response; stronger effect = lower value; B-score at 10 µM; hit rate 0.86% among 310,000; AID 488975, 2010;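 active means B-score over 3 SD under the library average, and starting fluorescence ratio not unusually high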;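 further: choline stimulus applied at its EC90 after an EC20 pre-addition; B-score computed on integrated fluorescence ratio after choline addition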
# IDE cell inh – human IDE inhibitors in live cells, primary screen, fluorescence polarization, HEK cells, FAbetaB substrate. Insulin-degrading enzyme (Homo sapiens), P14735. FAbetaB cleavage. inhibition, % at 5.59 µM. hit rate 0.41% among 320,000. AID 434962, 2010;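 active means percent inhibition above the average of all tested compounds plus 3 SD, set per screening campaign, cut at about 16% in these data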;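 further: IDE supplied by intact live HEK cells; FP after avidin binding of uncleaved biotin substrate so inhibition keeps polarization high; 0% = DMSO wells and 100% = 60 µM reference IDE inhibitor Ii1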
# ANO1 block – TMEM16A chloride channel inhibitors, primary screen, cell-based, HTS. Anoctamin-1 (Mus musculus), Q8BHY3. HEK293 TMEM16A/YFP iodide influx fluorescence, ionomycin. normalized B-score (activity score, 25-100; higher = stronger inhibition) at 10 µM. hit rate 1.2% among 310,000;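 active means ratio plate-corrected score three or more library SD toward inhibition, starting fluorescence score within five deviations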;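 further: score derived from kinetic fluorescence span divided by baseline fluorescence per well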
# TMEM16A reconf – TMEM16A chloride channel inhibitors, confirmation, cell-based, re-confirmation | shares compounds with ANO1 block | inhibition, % at 10 µM | hit rate 39% among 2,300 | HEK293 TMEM16A/YFP-H148Q, iodide quench fluorescence; ionomycin added to raise cell calcium;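 active means mean duplicate percent inhibition, scaled so buffer wells are 0 and the reference blocker 100, over three buffer SD above buffer mean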
# HEK293 Ca mobil – calcium mobilization in TMEM16A/YFP HEK293 cells, confirmation, counter-screen for TMEM16A inhibitor project; calcium response (% of ionomycin), % at 10 µM; shares compounds with ANO1 block; Fluo4 calcium mobilization; hit rate 2% among 2,300; AID 652231, 2013;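 active means duplicate-averaged calcium signal over 20% of the ionomycin maximum, relative to buffer baseline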;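 further: each well's signal is peak minus trough fluorescence divided by its pre-addition baseline; 0% = buffer wells and 100% = ionomycin wells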
# Parental YFP cnt – iodide YFP quench changes in parental YFP-HEK293, counter-screen for TMEM16A inhibitor project, cell-based | 2,300 tested, under 10 active | ionomycin | AID 652233, 2013 | shares compounds with ANO1 block | YFP ratio F(max-min)/F0 at 10 µM;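 active means yellow fluorescent protein signal ratio exceeding the buffer control mean by over 5 SD of those controls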;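 further: ratio is mean of duplicate wells from kinetic YFP trace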
# ClC-1 inh – ClC-1 chloride channel inhibition, selectivity assay for TMEM16A inhibitor project, cell-based, voltage-dependent ClC-1. 2,300 tested, under 10 active. AID 652236, 2013. shares compounds with ANO1 block. ratio percent, % at 10 µM. CHO ClC-1-YFP, iodide influx fluorescence quench; iodide control reads 0, buffer control 100;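 active means duplicate-mean ratio percent above the mean of iodide-only control wells, which defines zero, plus 5 of their SD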;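 further: higher percent means stronger block of ClC-1 iodide influx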
# Target sequence (P35524 whole entry, looked up): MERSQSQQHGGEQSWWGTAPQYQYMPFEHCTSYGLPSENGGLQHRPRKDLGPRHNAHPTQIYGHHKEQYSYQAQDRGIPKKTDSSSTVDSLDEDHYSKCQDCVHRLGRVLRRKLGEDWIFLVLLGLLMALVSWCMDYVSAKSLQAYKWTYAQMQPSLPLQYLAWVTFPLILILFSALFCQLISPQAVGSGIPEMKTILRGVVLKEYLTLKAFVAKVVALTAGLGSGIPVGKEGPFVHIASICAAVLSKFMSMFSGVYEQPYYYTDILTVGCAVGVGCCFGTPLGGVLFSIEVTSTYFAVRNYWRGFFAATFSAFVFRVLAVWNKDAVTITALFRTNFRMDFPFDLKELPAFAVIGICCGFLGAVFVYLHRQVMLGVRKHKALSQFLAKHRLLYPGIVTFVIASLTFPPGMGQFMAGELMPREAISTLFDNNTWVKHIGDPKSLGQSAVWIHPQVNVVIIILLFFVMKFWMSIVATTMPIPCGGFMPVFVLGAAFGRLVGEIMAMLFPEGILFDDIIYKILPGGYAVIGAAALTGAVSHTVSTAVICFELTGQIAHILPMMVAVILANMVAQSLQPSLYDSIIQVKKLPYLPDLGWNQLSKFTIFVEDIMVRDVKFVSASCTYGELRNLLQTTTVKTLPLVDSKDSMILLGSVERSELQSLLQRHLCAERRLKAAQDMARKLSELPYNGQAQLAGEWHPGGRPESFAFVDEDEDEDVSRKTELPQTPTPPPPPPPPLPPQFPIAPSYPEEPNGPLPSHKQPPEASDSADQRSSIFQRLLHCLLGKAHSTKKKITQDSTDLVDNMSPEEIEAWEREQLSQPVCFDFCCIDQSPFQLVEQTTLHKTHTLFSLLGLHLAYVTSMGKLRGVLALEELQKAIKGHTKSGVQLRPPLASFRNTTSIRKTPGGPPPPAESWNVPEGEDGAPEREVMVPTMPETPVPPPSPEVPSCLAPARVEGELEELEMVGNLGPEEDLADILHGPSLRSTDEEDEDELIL
# * marks the source's active call; other numbers are inactive results; i = inactive; . = no result given. This is a sample that favours compounds with a hit; in the whole collection about 2.7% have one here.
SMILES,IDE act,TMEM16A act,CHT allo act,CHT inh,IDE cell inh,ANO1 block,TMEM16A reconf,HEK293 Ca mobil,Parental YFP cnt,ClC-1 inh
CCOC(=O)c1c(C)n(CC(COC(C)=O)OC(C)=O)c2ccc(OC(C)=O)cc12 (centres undefined),3,i,i,i,0,25*,i,i,-1.2,-16
CCOC(=O)C1CCN(C(=O)c2ccc(OCC(=O)Nc3cccc(C(F)(F)F)c3)c(OC)c2)CC1,0,i,i,i,1,25*,28%*,i,-1.1,-19
CCCOC(=O)/C(C(N)=NCc1ccccc1)=C(\O)OCCC,2,i,i,i,0,100*,i,i,-0.87,-10
CC(Sc1nnnn1-c1ccccc1)C(=O)NC1CCCC1 (centres undefined),-2,i,.,.,-4,.,.,.,.,.
Cc1ccc(C)c(N2CCN(S(=O)(=O)c3ccc4c(c3)CC(C)N4C(=O)C3CC3)CC2)c1 (centres undefined),0,i,i,i,2,i,i,i,-1.2,-15
CCn1c(=O)c2c(nc(SCC(=O)N3CCCC(C)C3)n2C)n(C)c1=O (centres undefined),-3,i,i,i,3,i,.,.,.,.
Cc1ccc(-n2nc3c(c2NC(=O)CC(C)C)CS(=O)(=O)C3)c(C)c1,3,i,i,i,4,i,.,.,.,.
CCc1cc(-c2[nH]ncc2-c2ccc3c(c2)OCO3)c(O)cc1O,4,i,i,i,2,100*,52%*,i,-1.3,-10
Cc1ccc(CCNS(=O)(=O)c2ccc3c(c2)NC(=O)C(C)C(=O)N3)cc1 (centres undefined),-1,i,i,i,6,i,.,.,.,.
CNc1nc(-c2ccc3c(c2)CCN3C(=O)c2ccc(F)cc2)cs1,1,i,.,.,.,.,.,.,.,.
Cc1ccc(NC(=O)C2CCN(S(=O)(=O)c3ccc4ccccc4c3)CC2)nc1,1,i,.,.,.,.,.,.,.,.
CCCCOC(=O)Nc1nnc(COc2ccccc2)s1,9,i,i,i,-3,25*,i,i,-0.82,-16
CCCOc1ccc(C(F)(F)F)cc1NC(=O)CCc1c(C)noc1C,2,i,.,.,-6,.,.,.,.,.
CCC(C)n1c(C)nc2c(c1=O)c1nc3ccccc3nc1n2CCC1=CCCCC1 (centres undefined),4,i,i,i,-3,25*,22%*,i,-1.1,-8
COc1ccc(NC(=O)CSc2nc3scc(C)c3c(=O)[nH]2)cc1,-4,i,i,i,0,i,.,.,.,.
Cc1ccc(S(=O)(=O)N2[C@@H](c3ccc(F)cc3)C(C(=O)O)=CC[C@H]2c2ccc(Cl)cc2)cc1,1,i,i,i,2,25*,i,i,-0.95,-14
C/C(=N\OC(=O)NC1CCCCC1)c1sc(-c2ccccc2)nc1C,-3,i,i,i,3,25*,25%*,i,-1.2,-10
